In ChEMBL document CHEMBL3988442, “University of Dundee, Small-Polar-MMV Screening Library” (2021):
For some of these results: Measured potencies and affinities stand elsewhere.

Experiments:
Parameters in all cases: scale not given: direction of the effect not stated beside the values
[1] = biological target: Protein translocase subunit SecA (Escherichia coli (strain K12)) (UniProt P10408); experiment: Assay to Identify E. coli SecA ATPase Inhibitors; assay type: functional; details: 30 µM
[2] = biological target: T1, Ubiquitin-activating enzyme e1, putative (Leishmania donovani (strain BPK282A1)) (UniProt E9BSI1); experiment: Leishmania donovani Ubiquitin Activating Enzyme (LdE1); assay type: functional; details: 30 µM
T1 sequence (whole entry): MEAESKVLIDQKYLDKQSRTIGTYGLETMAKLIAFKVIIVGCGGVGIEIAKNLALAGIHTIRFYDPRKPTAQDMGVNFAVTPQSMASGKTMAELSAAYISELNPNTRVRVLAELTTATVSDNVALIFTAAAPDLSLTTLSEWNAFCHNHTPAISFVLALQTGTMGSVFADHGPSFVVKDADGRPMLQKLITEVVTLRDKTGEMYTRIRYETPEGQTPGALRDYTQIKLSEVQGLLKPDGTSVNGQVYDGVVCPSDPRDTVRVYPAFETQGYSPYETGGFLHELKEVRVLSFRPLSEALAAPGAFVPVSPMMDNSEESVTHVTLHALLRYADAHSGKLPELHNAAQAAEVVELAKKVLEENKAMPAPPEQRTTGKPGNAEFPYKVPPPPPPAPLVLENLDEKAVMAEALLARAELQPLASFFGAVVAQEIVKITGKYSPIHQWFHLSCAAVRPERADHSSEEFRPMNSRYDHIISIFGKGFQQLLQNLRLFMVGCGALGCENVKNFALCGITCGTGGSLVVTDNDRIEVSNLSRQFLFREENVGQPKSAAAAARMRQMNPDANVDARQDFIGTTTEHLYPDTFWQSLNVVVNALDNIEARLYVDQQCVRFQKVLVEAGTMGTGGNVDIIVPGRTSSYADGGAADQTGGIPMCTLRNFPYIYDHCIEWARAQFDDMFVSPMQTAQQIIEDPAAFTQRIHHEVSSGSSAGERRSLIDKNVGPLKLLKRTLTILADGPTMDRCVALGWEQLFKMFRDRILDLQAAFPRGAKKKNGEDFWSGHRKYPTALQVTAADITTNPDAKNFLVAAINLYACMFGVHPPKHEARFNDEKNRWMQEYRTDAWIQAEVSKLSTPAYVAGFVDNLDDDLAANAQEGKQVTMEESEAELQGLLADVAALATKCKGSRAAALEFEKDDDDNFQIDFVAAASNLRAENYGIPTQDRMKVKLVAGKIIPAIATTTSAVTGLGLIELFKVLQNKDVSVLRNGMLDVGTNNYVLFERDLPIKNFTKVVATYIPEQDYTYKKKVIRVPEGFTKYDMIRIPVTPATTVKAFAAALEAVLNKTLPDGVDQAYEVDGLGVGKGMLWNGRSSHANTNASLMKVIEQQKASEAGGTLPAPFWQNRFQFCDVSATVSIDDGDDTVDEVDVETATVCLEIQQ

[3] = biological target: AMP-activated protein kinase, AMPK (Homo sapiens) (UniProt P54646+O43741+P54619+Q9UGJ0+Q9Y478+Q13131+Q9UGI9); experiment: AMP-dependent Kinase enzyme assay. An in vitro enzyme assay that detects ADP turnover that is directly proportional to AMPK activity. This uses naive AMPK that is activated during the assay with MK-8722; assay type: functional; details: 30 µM
[4] = biological target: Sialic acid-binding Ig-like lectin 9 (Homo sapiens) (UniProt Q9Y336); experiment: Hs-Siglec9 ALPHAscreen SOP 20170721; details: 10 µM
Trypanosoma cruzi = experiment: Trypanosoma cruzi phosphomannomutase and mannose-1-phosphate guanylyltransferase assay; assay type: functional; details: 10 µM
[5] = biological target: T2, Arginase-2, mitochondrial (Homo sapiens) (UniProt P78540); experiment: in vitro enzyme assay to detect the production of urea directly proportional to the activity of Arginase II; assay type: functional; details: 33.3 µM; note: in the data most compounds retested in dose-response had high values
T2 sequence (whole entry): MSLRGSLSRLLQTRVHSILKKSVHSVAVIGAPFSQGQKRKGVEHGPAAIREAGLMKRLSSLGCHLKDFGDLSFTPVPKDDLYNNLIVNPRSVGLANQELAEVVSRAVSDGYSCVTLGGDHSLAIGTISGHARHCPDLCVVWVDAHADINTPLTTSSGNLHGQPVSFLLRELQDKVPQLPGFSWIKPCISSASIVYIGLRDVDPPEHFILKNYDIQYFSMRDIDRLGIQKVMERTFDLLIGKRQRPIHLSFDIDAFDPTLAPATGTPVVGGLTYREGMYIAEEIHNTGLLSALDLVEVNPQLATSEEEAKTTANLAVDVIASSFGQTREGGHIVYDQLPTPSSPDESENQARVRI

[6] = biological target: T3, Proteasome subunit beta (Trypanosoma cruzi) (UniProt O96673); experiment: Trypanosoma cruzi proteasome chymotrypsin-like activity (TcProtChymo) assay.; note: in the data most compounds retested in dose-response had high values; assay type: functional; details: 9.37 µM
T3 sequence (whole entry): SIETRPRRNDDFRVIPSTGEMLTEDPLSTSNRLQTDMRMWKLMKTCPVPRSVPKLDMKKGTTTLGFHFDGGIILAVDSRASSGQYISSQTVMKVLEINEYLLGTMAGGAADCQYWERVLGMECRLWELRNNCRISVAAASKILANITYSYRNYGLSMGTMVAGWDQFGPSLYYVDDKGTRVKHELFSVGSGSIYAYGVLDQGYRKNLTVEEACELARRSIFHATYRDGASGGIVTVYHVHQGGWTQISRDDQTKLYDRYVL

Homo sapiens = species on record: Homo sapiens; experiment: To identify inhibition of the IFN signalling (Jak-Stat) pathway via expression of an eGFP reporter gene under the control of an IFN-stimulated response element (ISRE) containing MxA promoter.; assay type: functional; details: 30 µM
[7] = biological target: T4, Tyrosyl-tRNA synthetase, putative (Trypanosoma cruzi (strain CL Brener)) (UniProt Q4DSP6); experiment: Trypanosoma cruzi tyrosyl tRNA synthetase (TcYRS) _High Tyrosine SOP; assay type: functional; details: 30 µM; note: in the data most compounds retested in dose-response had high values
T4 sequence (whole entry): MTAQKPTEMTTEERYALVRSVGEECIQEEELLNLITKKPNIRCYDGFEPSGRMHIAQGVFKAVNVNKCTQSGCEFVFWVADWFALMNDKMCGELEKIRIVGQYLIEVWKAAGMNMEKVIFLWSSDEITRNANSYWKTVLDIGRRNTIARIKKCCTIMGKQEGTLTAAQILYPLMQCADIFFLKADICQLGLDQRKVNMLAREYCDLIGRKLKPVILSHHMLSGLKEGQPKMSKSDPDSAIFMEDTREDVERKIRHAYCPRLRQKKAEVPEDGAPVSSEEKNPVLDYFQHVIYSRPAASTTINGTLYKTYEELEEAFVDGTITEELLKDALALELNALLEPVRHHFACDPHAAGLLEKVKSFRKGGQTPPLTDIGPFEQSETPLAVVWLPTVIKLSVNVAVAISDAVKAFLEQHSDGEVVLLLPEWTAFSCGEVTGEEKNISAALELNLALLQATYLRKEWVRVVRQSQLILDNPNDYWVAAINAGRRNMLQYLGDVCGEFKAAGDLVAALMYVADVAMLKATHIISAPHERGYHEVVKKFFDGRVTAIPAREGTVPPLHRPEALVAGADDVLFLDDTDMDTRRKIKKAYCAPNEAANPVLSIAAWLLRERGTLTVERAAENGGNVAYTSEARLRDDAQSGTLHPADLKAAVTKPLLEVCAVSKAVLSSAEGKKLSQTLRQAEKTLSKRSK

[8] = biological target: T4, Tyrosyl-tRNA synthetase, putative (Trypanosoma cruzi (strain CL Brener)); experiment: Trypanosoma cruzi tyrosyl tRNA synthetase (TcYRS) SOP; assay type: functional; details: 30 µM
[9] = biological target: Chromo domain-containing protein 1 (Saccharomyces cerevisiae (strain ATCC 204508 / S288c) (Baker's yeast)) (UniProt P32657); experiment: ScCHD-1 Enzyme Inhibition Assay; assay type: functional; details: 30 µM; note: in the data most compounds retested in dose-response had high values
Chain of Chromo domain-containing protein 1 (Saccharomyces cerevisiae (strain ATCC 204508 / S288c) (Baker's yeast)) (P32657 whole entry, the tested form may be a part): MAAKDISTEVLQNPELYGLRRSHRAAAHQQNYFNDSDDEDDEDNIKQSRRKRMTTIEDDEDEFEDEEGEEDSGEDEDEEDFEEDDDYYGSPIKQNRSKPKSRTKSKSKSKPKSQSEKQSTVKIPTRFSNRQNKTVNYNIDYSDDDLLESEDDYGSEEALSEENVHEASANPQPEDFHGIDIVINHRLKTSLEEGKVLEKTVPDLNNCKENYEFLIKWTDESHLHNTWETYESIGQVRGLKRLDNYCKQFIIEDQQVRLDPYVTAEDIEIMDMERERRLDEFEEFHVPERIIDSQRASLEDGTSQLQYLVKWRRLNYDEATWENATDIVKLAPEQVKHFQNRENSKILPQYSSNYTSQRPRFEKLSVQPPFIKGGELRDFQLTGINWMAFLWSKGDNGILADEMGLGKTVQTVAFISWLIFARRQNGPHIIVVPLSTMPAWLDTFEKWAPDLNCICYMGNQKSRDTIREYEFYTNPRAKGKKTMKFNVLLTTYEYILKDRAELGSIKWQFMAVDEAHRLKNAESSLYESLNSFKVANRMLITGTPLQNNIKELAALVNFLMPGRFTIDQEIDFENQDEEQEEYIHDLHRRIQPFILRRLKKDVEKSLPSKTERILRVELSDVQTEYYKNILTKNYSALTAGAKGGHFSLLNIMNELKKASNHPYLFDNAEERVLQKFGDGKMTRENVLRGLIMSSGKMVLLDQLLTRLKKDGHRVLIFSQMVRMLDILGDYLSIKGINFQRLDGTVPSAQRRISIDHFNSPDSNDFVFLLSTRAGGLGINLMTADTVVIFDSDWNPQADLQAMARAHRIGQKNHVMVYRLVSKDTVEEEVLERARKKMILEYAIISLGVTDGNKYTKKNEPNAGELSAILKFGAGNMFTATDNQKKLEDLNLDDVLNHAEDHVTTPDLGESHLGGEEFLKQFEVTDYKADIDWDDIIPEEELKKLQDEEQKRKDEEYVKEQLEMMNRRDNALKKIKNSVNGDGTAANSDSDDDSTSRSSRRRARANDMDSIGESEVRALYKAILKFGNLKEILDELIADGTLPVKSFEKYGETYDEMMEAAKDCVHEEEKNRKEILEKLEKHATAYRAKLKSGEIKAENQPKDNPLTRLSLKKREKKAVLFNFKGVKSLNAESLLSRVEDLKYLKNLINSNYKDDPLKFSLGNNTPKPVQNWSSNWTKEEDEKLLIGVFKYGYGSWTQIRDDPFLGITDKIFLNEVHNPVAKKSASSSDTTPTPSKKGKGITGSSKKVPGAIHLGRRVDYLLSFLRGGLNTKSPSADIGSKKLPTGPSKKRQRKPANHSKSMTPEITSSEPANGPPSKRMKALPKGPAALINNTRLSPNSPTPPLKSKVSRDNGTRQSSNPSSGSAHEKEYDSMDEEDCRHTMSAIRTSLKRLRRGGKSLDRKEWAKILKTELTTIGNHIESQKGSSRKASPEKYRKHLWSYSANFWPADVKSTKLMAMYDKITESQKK

Chain of Protein translocase subunit SecA (Escherichia coli (strain K12)) (P10408 whole entry): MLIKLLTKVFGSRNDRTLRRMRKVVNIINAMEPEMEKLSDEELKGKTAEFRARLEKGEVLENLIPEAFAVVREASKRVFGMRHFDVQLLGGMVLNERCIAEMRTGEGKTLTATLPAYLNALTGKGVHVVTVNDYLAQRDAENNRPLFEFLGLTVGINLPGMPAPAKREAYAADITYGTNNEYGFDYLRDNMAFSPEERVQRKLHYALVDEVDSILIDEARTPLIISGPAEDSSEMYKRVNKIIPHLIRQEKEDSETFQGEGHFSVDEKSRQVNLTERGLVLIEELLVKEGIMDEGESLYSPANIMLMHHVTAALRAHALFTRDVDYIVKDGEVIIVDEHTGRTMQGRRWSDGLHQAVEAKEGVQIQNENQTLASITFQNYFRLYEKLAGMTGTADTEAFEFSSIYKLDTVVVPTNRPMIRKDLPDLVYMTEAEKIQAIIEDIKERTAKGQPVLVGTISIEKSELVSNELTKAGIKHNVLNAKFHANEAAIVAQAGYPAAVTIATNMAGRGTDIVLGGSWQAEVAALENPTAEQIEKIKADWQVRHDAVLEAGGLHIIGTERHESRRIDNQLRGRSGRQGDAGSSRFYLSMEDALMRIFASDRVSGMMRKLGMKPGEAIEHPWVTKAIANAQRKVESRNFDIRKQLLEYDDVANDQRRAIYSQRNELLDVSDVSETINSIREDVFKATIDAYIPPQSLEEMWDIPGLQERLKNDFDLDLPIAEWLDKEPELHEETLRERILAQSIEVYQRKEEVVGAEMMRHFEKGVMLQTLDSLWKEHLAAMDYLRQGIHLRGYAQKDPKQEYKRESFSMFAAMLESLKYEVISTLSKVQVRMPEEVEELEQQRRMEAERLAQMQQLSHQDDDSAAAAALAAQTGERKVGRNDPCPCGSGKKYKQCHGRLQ
Chain of Sialic acid-binding Ig-like lectin 9 (Homo sapiens) (Q9Y336 whole entry): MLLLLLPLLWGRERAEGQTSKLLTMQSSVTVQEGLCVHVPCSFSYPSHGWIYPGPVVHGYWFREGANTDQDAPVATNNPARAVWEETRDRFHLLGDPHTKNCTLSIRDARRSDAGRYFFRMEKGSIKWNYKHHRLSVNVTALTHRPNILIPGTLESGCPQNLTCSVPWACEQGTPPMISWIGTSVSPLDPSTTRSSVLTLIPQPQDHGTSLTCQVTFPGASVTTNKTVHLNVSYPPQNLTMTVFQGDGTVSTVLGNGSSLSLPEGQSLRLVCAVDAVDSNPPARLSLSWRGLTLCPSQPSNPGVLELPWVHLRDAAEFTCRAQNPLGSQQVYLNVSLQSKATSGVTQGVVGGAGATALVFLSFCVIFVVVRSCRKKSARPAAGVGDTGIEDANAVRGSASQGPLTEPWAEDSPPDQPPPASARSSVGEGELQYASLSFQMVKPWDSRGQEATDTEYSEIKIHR

Structure (SMILES) | Percent Effect [1] | Percent Effect [2] | Percent Effect [3] | Percent Effect [4] | Percent Effect (Trypanosoma cruzi) | Percent Effect [5] | Percent Effect [6] | Percent Effect (Homo sapiens) | Percent Effect [7] | Percent Effect [8] | Percent Effect [9]
CC(OCC(F)(F)F)C(=O)N1CCN(S(C)(=O)=O)CC1 (stereo unspecified) | -3.82% | 8.22% | 1.32% | -5.16% | -3.92% | 1.36% | 9.05% | 17.4% | 6.45% | 15% | -6.7%
Cc1cccc(NC(=O)N2CCCn3cnc(CN4CCCC4)c3C2)c1 | -3.65% | 8.11% | -3.2% | -1.77% | 3.91% | 0% | 12.4% | -6.55% | 16.8% | 11% | -4.14%
COc1ncccc1C(=O)N1CCN(C(=O)Cc2ccccn2)CC1 | -1.65% | 21.5% | -6.89% | -0.0483% | 2.36% | -2.37% | 18% | 17.4% | 7.29% | 20.2% | -20.3%
Cc1cnc(C(=O)N2CCCN(Cc3csc(C)n3)CC2)cn1 | -5.93% | 13.7% | -7.71% | 11.9% | 6.75% | 2% | 18.8% | -1.38% | 5.21% | 8.64% | -12.5%
Cc1cc(C(=O)N2CCCC2c2nnc3n2CCCCC3)no1 (stereo unspecified) | -2.02% | 6.94% | -6.41% | -2.93% | 0.291% | 2.21% | 21.1% | -18.8% | 6.32% | 12.8% | -5.42%
NC(=O)c1cc(NC(=O)N2CCCCCC2)ccc1F | -2.22% | 16.2% | 5.3% | 2.48% | 2.15% | 30.4% | 11.1% | 44.5% | 6.93% | 13.4% | -2.07%
Nc1cc2c(nn1)CCN(C(=O)CC1CCCC1)C2 | -3.9% | 10.1% | -4.63% | 16.5% | -3.12% | -0.38% | -0.246% | -1.92% | 7.39% | 13.9% | -5.84%
CCN1CC(C(=O)N(C)Cc2ccon2)CC1=O (stereo unspecified) | -8.65% | 0% | -1.95% | -7.7% | -2.44% | -2.73% | 7.47% | 13.7% | -1.07% | -1.24% | -3.83%
COc1ccc(OCc2nc(C(=O)N3CC[C@H](O)[C@@H](O)C3)co2)cc1 | -5.04% | 2.7% | -0.405% | 4.91% | -3.09% | -0.476% | 12.8% | -0.834% | 6.88% | 12.2% | -4.44%
N#Cc1cccc(CS(=O)(=O)NCCC(O)c2ccccc2)c1 (stereo unspecified) | 13% | 5.33% | -6.17% | 7.18% | 4.77% | 15.1% | 16.2% | 3.01% | 4.92% | 16.1% | -6.38%
COCC(=O)N1CC[C@@H]2O[C@@H](COCc3csc(C)n3)CC[C@@H]21 | -2.35% | 13.5% | 4.29% | -14.3% | -2.25% | 7.96% | 26.9% | -1.3% | 8.65% | 12.8% | -4.47%
